Results as given in the supplement of paper PMC4466140.

How the values were obtained:
Assay in all cases: SPOT peptide array binding signal intensity (averaged, normalized) (arbitrary units (background-subtracted, floor 0; scale differs between SH3 domains)); higher = stronger binding of the SH3 domain to the peptide
CaNbp2 = target: CaNbp2
In short: (§1)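 Binding signal is given in arbitrary units that differ between domains and is the normalized, background-subtracted spot intensity averaged across replicates. Each GST-SH3 fusion from one of four yeast species was made in E. coli BL21(DE3), purified on glutathione Sepharose and incubated at 10 μg/ml overnight at 4°C on cellulose-bound synthetic 15-mer peptides in which cysteines were replaced by serines. Detection used anti-GST antibody, an HRP anti-mouse secondary and luminol, followed by imaging and Genespotter quantification.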

CaRvs167 = target: CaRvs167
In short: as §1

CaRvs167-3 = target: CaRvs167-3
In short: as §1

CaSho1 = target: CaSho1
In short: as §1

CaSla1-D1-D2 = target: CaSla1-D1-D2
In short: as §1

CaSla1-D3 = target: CaSla1-D3
In short: as §1

ScAbp1 = target: ScAbp1
In short: as §1

ScBbc1 = target: ScBbc1
In short: as §1

ScBem1-D1 = target: ScBem1-D1
In short: as §1

ScBzz1-D1 = target: ScBzz1-D1
In short: as §1

ScBzz1-D2 = target: ScBzz1-D2
In short: as §1

ScCyk3 = target: ScCyk3
In short: as §1

ScFus1 = target: ScFus1
In short: as §1

ScHof1 = target: ScHof1
In short: as §1

ScHse1 = target: ScHse1
In short: as §1

ScLsb1 = target: ScLsb1
In short: as §1

ScLsb2 = target: ScLsb2
In short: as §1

ScLsb3 = target: ScLsb3
In short: as §1

ScLsb4 = target: ScLsb4
In short: as §1

ScMyo3 = target: ScMyo3
In short: as §1

ScMyo5 = target: ScMyo5
In short: as §1

ScNbp2 = target: ScNbp2
In short: as §1

ScPex13 = target: ScPex13
In short: as §1

ScRvs167 = target: ScRvs167
In short: as §1

ScSho1 = target: ScSho1
In short: as §1

ScSla1-D1-D2 = target: ScSla1-D1-D2
In short: as §1

ScSla1-D3 = target: ScSla1-D3
In short: as §1

SpAbp1-D1 = target: SpAbp1-D1
In short: as §1

SpBbc1 = target: SpBbc1
In short: as §1

SpBzz1-D1 = target: SpBzz1-D1
In short: as §1

SpBzz1-D2 = target: SpBzz1-D2
In short: as §1

SpCyk3 = target: SpCyk3
In short: as §1

SpHof1 = target: SpHof1
In short: as §1

SpHof1-2 = target: SpHof1-2
In short: as §1

SpHof1-3 = target: SpHof1-3
In short: as §1

SpHse1 = target: SpHse1
In short: as §1

SpLsb1 = target: SpLsb1
In short: as §1

SpLsb4 = target: SpLsb4
In short: as §1

SpMyo1 = target: SpMyo1
In short: as §1

SpNbp2 = target: SpNbp2
In short: as §1

SpPex13 = target: SpPex13
In short: as §1

SpRvs167 = target: SpRvs167
In short: as §1

SpSla1-D1-D2 = target: SpSla1-D1-D2
In short: as §1

SpSla1-D3 = target: SpSla1-D3
In short: as §1

AgAbp1 = target: AgAbp1
In short: as §1

AgBbc1 = target: AgBbc1
In short: as §1

AgBem1-D1 = target: AgBem1-D1
In short: as §1

AgBzz1-D1 = target: AgBzz1-D1
In short: as §1

AgBzz1-D2 = target: AgBzz1-D2
In short: as §1

AgCyk3 = target: AgCyk3
In short: as §1

AgFus1 = target: AgFus1
In short: as §1

AgHof1 = target: AgHof1
In short: as §1

AgHse1 = target: AgHse1
In short: as §1

AgLsb1 = target: AgLsb1
In short: as §1

AgLsb4 = target: AgLsb4
In short: as §1

AgMyo5 = target: AgMyo5
In short: as §1

AgNbp2 = target: AgNbp2
In short: as §1

AgRvs167 = target: AgRvs167
In short: as §1

AgSho1 = target: AgSho1
In short: as §1

AgSla1-D1-D2 = target: AgSla1-D1-D2
In short: as §1

AgSla1-D3 = target: AgSla1-D3
In short: as §1

CaAbp1-D1 = target: CaAbp1-D1
In short: as §1

CaAbp1-D2 = target: CaAbp1-D2
In short: as §1

CaBbc1 = target: CaBbc1
In short: as §1

CaBem1-D1 = target: CaBem1-D1
In short: as §1

CaBzz1-D1 = target: CaBzz1-D1
In short: as §1

CaBzz1-D2 = target: CaBzz1-D2
In short: as §1

CaCyk3 = target: CaCyk3
In short: as §1

CaFus1 = target: CaFus1
In short: as §1

CaHof1 = target: CaHof1
In short: as §1

CaHse1 = target: CaHse1
In short: as §1

CaLsb1 = target: CaLsb1
In short: as §1

CaLsb4 = target: CaLsb4
In short: as §1

CaMyo5 = target: CaMyo5
In short: as §1

## KKEKKPPKIPKKVYT
CaNbp2
  SPOT peptide array binding signal intensity: 10
CaRvs167
  SPOT peptide array binding signal intensity: 2
CaRvs167-3
  SPOT peptide array binding signal intensity: 4.5
CaSho1
  SPOT peptide array binding signal intensity: 13
CaSla1-D1-D2
  SPOT peptide array binding signal intensity: 79
CaSla1-D3
  SPOT peptide array binding signal intensity: ≤ 0
ScAbp1
  SPOT peptide array binding signal intensity: 901
ScBbc1
  SPOT peptide array binding signal intensity: 1
ScBem1-D1
  SPOT peptide array binding signal intensity: 16
ScBzz1-D1
  SPOT peptide array binding signal intensity: 98
ScBzz1-D2
  SPOT peptide array binding signal intensity: 9.5
ScCyk3
  SPOT peptide array binding signal intensity: ≤ 0
ScFus1
  SPOT peptide array binding signal intensity: ≤ 0
ScHof1
  SPOT peptide array binding signal intensity: 1.5
ScHse1
  SPOT peptide array binding signal intensity: 91
ScLsb1
  SPOT peptide array binding signal intensity: 4.75
ScLsb2
  SPOT peptide array binding signal intensity: 2
ScLsb3
  SPOT peptide array binding signal intensity: 256
ScLsb4
  SPOT peptide array binding signal intensity: ≤ 0
ScMyo3
  SPOT peptide array binding signal intensity: ≤ 0
ScMyo5
  SPOT peptide array binding signal intensity: 4.25
ScNbp2
  SPOT peptide array binding signal intensity: 2
ScPex13
  SPOT peptide array binding signal intensity: 11
ScRvs167
  SPOT peptide array binding signal intensity: 2
ScSho1
  SPOT peptide array binding signal intensity: 109
ScSla1-D1-D2
  SPOT peptide array binding signal intensity: 10
ScSla1-D3
  SPOT peptide array binding signal intensity: 14.5
SpAbp1-D1
  SPOT peptide array binding signal intensity: 396
SpBbc1
  SPOT peptide array binding signal intensity: 3.5
SpBzz1-D1
  SPOT peptide array binding signal intensity: 158
SpBzz1-D2
  SPOT peptide array binding signal intensity: 0.75
SpCyk3
  SPOT peptide array binding signal intensity: ≤ 0
SpHof1
  SPOT peptide array binding signal intensity: 1.75
SpHof1-2
  SPOT peptide array binding signal intensity: 1
SpHof1-3
  SPOT peptide array binding signal intensity: 6.25
SpHse1
  SPOT peptide array binding signal intensity: 1.5
SpLsb1
  SPOT peptide array binding signal intensity: 55
SpLsb4
  SPOT peptide array binding signal intensity: ≤ 0
SpMyo1
  SPOT peptide array binding signal intensity: 3.25
SpNbp2
  SPOT peptide array binding signal intensity: ≤ 0
SpPex13
  SPOT peptide array binding signal intensity: ≤ 0
SpRvs167
  SPOT peptide array binding signal intensity: 8.33
SpSla1-D1-D2
  SPOT peptide array binding signal intensity: 4
SpSla1-D3
  SPOT peptide array binding signal intensity: 3.5

## APPPPPRRATPEKKP
AgAbp1
  SPOT peptide array binding signal intensity: 79
AgBbc1
  SPOT peptide array binding signal intensity: 202
AgBem1-D1
  SPOT peptide array binding signal intensity: 24.5
AgBzz1-D1
  SPOT peptide array binding signal intensity: 84
AgBzz1-D2
  SPOT peptide array binding signal intensity: 29.5
AgCyk3
  SPOT peptide array binding signal intensity: ≤ 0
AgFus1
  SPOT peptide array binding signal intensity: ≤ 0
AgHof1
  SPOT peptide array binding signal intensity: 0.75
AgHse1
  SPOT peptide array binding signal intensity: 17
AgLsb1
  SPOT peptide array binding signal intensity: 17.5
AgLsb4
  SPOT peptide array binding signal intensity: 192
AgMyo5
  SPOT peptide array binding signal intensity: 4
AgNbp2
  SPOT peptide array binding signal intensity: ≤ 0
AgRvs167
  SPOT peptide array binding signal intensity: 209
AgSho1
  SPOT peptide array binding signal intensity: 1.5
AgSla1-D1-D2
  SPOT peptide array binding signal intensity: ≤ 0
AgSla1-D3
  SPOT peptide array binding signal intensity: 1.5
CaAbp1-D1
  SPOT peptide array binding signal intensity: 62
CaAbp1-D2
  SPOT peptide array binding signal intensity: 58
CaBbc1
  SPOT peptide array binding signal intensity: 368
CaBem1-D1
  SPOT peptide array binding signal intensity: 1
CaBzz1-D1
  SPOT peptide array binding signal intensity: 1050
CaBzz1-D2
  SPOT peptide array binding signal intensity: 156
CaCyk3
  SPOT peptide array binding signal intensity: 18.5
CaFus1
  SPOT peptide array binding signal intensity: 52.5
CaHof1
  SPOT peptide array binding signal intensity: 73
CaHse1
  SPOT peptide array binding signal intensity: 3
CaLsb1
  SPOT peptide array binding signal intensity: ≤ 0
CaLsb4
  SPOT peptide array binding signal intensity: 1860
CaMyo5
  SPOT peptide array binding signal intensity: 2.5
CaNbp2
  SPOT peptide array binding signal intensity: 53
CaRvs167
  SPOT peptide array binding signal intensity: 94.7
CaRvs167-3
  SPOT peptide array binding signal intensity: 1
CaSho1
  SPOT peptide array binding signal intensity: ≤ 0
CaSla1-D1-D2
  SPOT peptide array binding signal intensity: 1170
CaSla1-D3
  SPOT peptide array binding signal intensity: 3
ScAbp1
  SPOT peptide array binding signal intensity: 69
ScBbc1
  SPOT peptide array binding signal intensity: 54.8
ScBem1-D1
  SPOT peptide array binding signal intensity: ≤ 0
ScBzz1-D1
  SPOT peptide array binding signal intensity: 14
ScBzz1-D2
  SPOT peptide array binding signal intensity: 10
ScCyk3
  SPOT peptide array binding signal intensity: ≤ 0
ScFus1
  SPOT peptide array binding signal intensity: 3
ScHof1
  SPOT peptide array binding signal intensity: 9.75
ScHse1
  SPOT peptide array binding signal intensity: 30
ScLsb1
  SPOT peptide array binding signal intensity: 43.8
ScLsb2
  SPOT peptide array binding signal intensity: 9
ScLsb3
  SPOT peptide array binding signal intensity: 1690
ScLsb4
  SPOT peptide array binding signal intensity: 375
ScMyo3
  SPOT peptide array binding signal intensity: 111
ScMyo5
  SPOT peptide array binding signal intensity: 29.5
ScNbp2
  SPOT peptide array binding signal intensity: ≤ 0
ScPex13
  SPOT peptide array binding signal intensity: 89.2
ScRvs167
  SPOT peptide array binding signal intensity: 963
ScSho1
  SPOT peptide array binding signal intensity: 56
ScSla1-D1-D2
  SPOT peptide array binding signal intensity: 459
ScSla1-D3
  SPOT peptide array binding signal intensity: 3.25
SpAbp1-D1
  SPOT peptide array binding signal intensity: 165
SpBbc1
  SPOT peptide array binding signal intensity: 2.5
SpBzz1-D1
  SPOT peptide array binding signal intensity: 814
